# Shown are actives, neighbours in structure and some others; about 2.3% of the full set was active somewhere.
# PTHR1 agonist = qHTS for PTHR1 Agonists: Primary Screen; Potency, µM (top dose mostly 115 µM), for inactives: at the top dose activation, hits mostly activators; HEK293 GP2 PTHR1 cells, GloSensor cAMP luminescence, 1 h; AID 743266, 2014; 410,000 compounds, 0.075% hits; note: nearly all actives have a fitted effect of over 55% in size
# Target sequence (Q03431 whole entry, looked up): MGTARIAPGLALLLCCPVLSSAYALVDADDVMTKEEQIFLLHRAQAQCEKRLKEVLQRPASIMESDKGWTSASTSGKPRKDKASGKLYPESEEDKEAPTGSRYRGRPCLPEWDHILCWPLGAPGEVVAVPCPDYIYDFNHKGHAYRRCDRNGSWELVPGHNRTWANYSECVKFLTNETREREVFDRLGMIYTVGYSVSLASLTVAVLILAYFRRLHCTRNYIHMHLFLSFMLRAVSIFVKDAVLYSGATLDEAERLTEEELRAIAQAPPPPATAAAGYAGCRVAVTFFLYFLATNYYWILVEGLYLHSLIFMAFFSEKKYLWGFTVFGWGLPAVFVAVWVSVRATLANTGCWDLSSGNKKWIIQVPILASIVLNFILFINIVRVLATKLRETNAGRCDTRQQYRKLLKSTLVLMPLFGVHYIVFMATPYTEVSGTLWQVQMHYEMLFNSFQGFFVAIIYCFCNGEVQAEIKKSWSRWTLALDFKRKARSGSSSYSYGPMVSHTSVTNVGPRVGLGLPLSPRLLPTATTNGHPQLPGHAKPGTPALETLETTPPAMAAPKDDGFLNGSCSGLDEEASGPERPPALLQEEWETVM
#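 HEK-293-derived GP2 cells expressing PTHR1 and a GloSensor cAMP reporter, 3,000/well, plated overnight, given luciferin plus IBMX (each 0.5 mM as added) for 1 h at 37 °C, then compound for 1 h at 37 °C. Luminescence was read after 15 min at room temperature.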
# GLS inhibitor = qHTS for Inhibitors of Glutaminase (GLS); GLS enzymatic activity, qHTS titration; 410,000 compounds, 0.21% hits; Glutaminase kidney isoform, mitochondrial (Homo sapiens), O94925; Potency, µM (titrated, usually from 45.5 µM), for inactives: at the highest dose activity change, negative = inhibition, hits mostly inhibitors; note: % is set by controls: 0 for no effect and ±100 for the full control effect
#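 Human kidney-isoform GLS in 45 mM KH2PO4 pH 8.2, 0.02% Tween-20, with compound, started with 1mM L-Glutamine (added stock). Glutamate oxidase/HRP/Amplex red coupled fluorescence read at start and after 30 min at RT.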
# Glioma ERSR ind = qHTS for Inducers of the Endoplasmic Reticulum Stress Response (ERSR) in Human Glioma: qHTS; U87-MG GRP78 promoter luciferase reporter, 16 h; Potency, µM, for inactives: at the top dose activation, actives largely listed as activators; 420,000 compounds, 0.02% hits; AID 602332, 2012; note: series mostly up to about 76 µM; % of control where 0% means no effect; nearly all actives have a fitted effect of over 35% in size
#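 Stably transfected U87-MG glioma cells carrying a GRP78-based luciferase sensor; 16 h compound incubation. Luminescence end-point read 10 min after Bright-Glo addition at room temperature.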
# GLP1R inv ag = qHTS of GLP-1 Receptor Inverse Agonists (Inhibition Mode). Glucagon-like peptide 1 receptor (Homo sapiens), P43220. HEK293 GLP-1R CRE-luciferase, luminescence, 24 h; GLP-1R form is constitutively active. Potency, µM (top dose mostly 38.3 µM), for inactives: at the highest dose activity change, negative = inhibition, hits mostly inhibitors. 410,000 compounds, 1.6% hits; note: % is set by controls: 0 for no effect and ±100 for the full control effect; nearly all actives have a fitted effect of over 55% in size
#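 Assay principle: reduced luminescence from a cAMP-responsive reporter in HEK293 cells co-expressing a constitutively active GLP-1R. Conditions: 24 hr compound incubation, 37 deg C, 5% CO2.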
# GLP-1R agonist = qHTS of GLP-1 Receptor Agonists; Glucagon-like peptide 1 receptor (Homo sapiens), P43220; HEK293 GLP-1R CRE-luciferase, luminescence, 4-6 h; cells express a hypersensitive GLP-1R form; Potency, µM (doses to about 45.6 µM), inactives show at the top dose activation, usual class: activators; 380,000 compounds, 0.007% hits; AID 624172, 2012; note: % of control where 0% means no effect
# 12-LOX inh = Primary qHTS assay for inhibitors of human arachidonate 12S-lipoxygenase (ALOX12): Round 2; Potency, µM (highest dose often 108 µM), inactives show top-dose activity change, negative = inhibition, hits mostly inhibitors; purified 12hLO, xylenol orange hydroperoxide absorbance; Polyunsaturated fatty acid lipoxygenase ALOX12 (Homo sapiens), P18054; 580,000 compounds, 1.1% hits; note: % is set by controls: 0 for no effect and ±100 for the full control effect
#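 Purified human 12hLO at 150 nM in 25 mM Hepes, 0.01% Triton X-100, pH 7.0, preincubated 15 min at room temperature with compound. Reaction started with 40 uM arachidonic acid, 30 min at room temperature. Hydroperoxide measured by Fe-xylenol orange, 573/405 nm absorbance ratio.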
# * = called active by the depositor; i = inactive; ? = inconclusive; . = no result given; [ ] = remark or other dose. Calls come from the whole dose curve; as a rule, active = well fitted curve in the direction sought with a large enough effect; inconclusive = small, poorly fitted or top-dose-only effect, or another doubt; inactive = no such curve, though single readings can be large; an effect the other way counts as inactive or inconclusive. Potency is the fitted concentration of half-maximal effect.
SMILES,PTHR1 agonist,GLS inhibitor,Glioma ERSR ind,GLP1R inv ag,GLP-1R agonist,12-LOX inh
COc1ccc(-c2coc(CCC(=O)N3CCN(c4cc(C)ccc4C)CC3)n2)cc1,i,12%,-2%,-21%,-5%,20µM*
Cn1cc(C(=O)NC2CCN(Cc3ccccc3)CC2)c2ccccc21,.,.,.,.,.,29%
Nc1nnc(CC(=O)N/N=C/c2cc([N+](=O)[O-])cc(Br)c2O)s1,-3%,26%,-4%,0%,-3%,16µM*
Cc1ccc(C(OCC(C)(C)C[N+](C)(C)C)c2ccccc2)cc1 (configuration not stated),i,-7%,-1%,?,4%,45µM*
Cc1ccoc1C(=O)OCc1cccc(C#N)c1,.,.,.,.,.,14%
CCCNc1c(NC(=O)c2ccc(Cl)cc2)c(=O)oc2ccccc12,.,.,.,.,.,-12%
S=c1[nH]nc(-c2ccccn2)n1/N=C/c1ccccc1,i,-10%,-1%,22%,17%,?
CC(C)CC(C(=O)Nc1oc(-c2ccccc2)c(-c2ccccc2)c1C#N)N1C(=O)c2ccccc2C1=O (configuration not stated),-22%,-5%,-2%,10µM*,-8%,119%[57.4 µM]
CC1CC(C)(C)NC(=S)N1CCCC(=O)Nc1ccc(Br)cc1 (configuration not stated),-6%,-9%,-4%,10µM*,5%,?
CC(SCc1ccccc1)C(=O)N/N=C/c1cc2c(cc1Br)OCO2 (configuration not stated),-14%,0%,-5%,10µM*,1%,-7%[57.4 µM]
CCC1SC2=NC(C)=C(C(=O)OCC(C)C)C(/C=C/c3ccccc3OC)N2C1=O (configuration not stated),-40%,13%,-6%,7.9µM*,25%,-29%
COc1ccccc1NNC(=O)c1cc(C(C)(C)C)nn1Cc1ccccc1,-13%,23%,6%,?,11%,3%
Cc1ccc(-c2cc3ccccn3c2C=O)cc1C,.,.,.,.,.,16µM*
O=C(/C(=C(\O)c1ccccc1)c1nc2ccccc2[nH]1)c1ccccc1,-4%,-5%,-2%,10µM*,10%,177%
Cc1oc(-c2cccc(Cl)c2)nc1CN1CCN(C(=O)c2ccco2)CC1,.,.,.,.,.,35µM*
O=C(CSc1nc2cc(C(F)(F)F)ccc2s1)c1ccc2c(c1)CCCC2,.,.,.,.,.,-6%
O=C(O)c1cccc(-n2sc3ccccc3c2=O)c1,-21%,8.9µM*,-2%,0%,0%,11µM*
CCCN(CC(=O)Nc1ccccc1Br)CC(=O)Nc1ccc(F)c(F)c1F,-29%,-2%,-3%,?,19%,4%
CC(=O)Nc1ccc(NC(=O)c2ccc3c(c2)NC(=O)c2ccccc2S3)cc1,-34%,-6%,1%,9%,.,3%
COc1ccc(Oc2c(C)oc3cc(OCC(=O)N4CCCC4)ccc3c2=O)cc1,.,.,.,.,.,-11%
CCCc1ccc(-c2cc(C(=O)NCCCn3ccnc3)c3ccccc3n2)cc1,.,.,.,.,.,-8%
CC(C)CNC(=O)c1ccc2c(=O)n(CCc3ccccc3)c(SCC#N)nc2c1,.,.,.,.,.,27%
CCN1CCN(c2ccc(NC(=O)c3ccc(OC)c(S(=O)(=O)N4CCCC4)c3)cc2)CC1,-27%,33%,-6%,-7%,18%,?
C/C(=N\Nc1cc(N2CCOCC2)nc(C)n1)c1ccc(F)cc1,i,3%,3%,?,8%,-10%
S=C(NCCc1ccccc1)NC1CCCc2ccccc21 (configuration not stated),.,.,.,.,.,14µM*
SMILES,PTHR1 agonist,GLS inhibitor,Glioma ERSR ind,GLP1R inv ag,GLP-1R agonist,12-LOX inh
O=C(O)CC1NC(=S)N(Cc2ccccc2)C1=O (configuration not stated),i,12%,-7%,7.9µM*,-3%,?
COc1ccc(-n2c(=S)[nH]c3cc(C(=O)Nc4ccc(C)c(F)c4)ccc3c2=O)c(OC)c1,-22%,9%,-3%,7.1µM*,-2%,?
Cc1c(-c2ccc(O)cc2)nn(-c2ccc(O)cc2)c1-c1ccc(OCCN2CCCCC2)cc1,.,.,-3%,.,.,20µM*
Cc1cccc(NC(=S)NCc2ccc3c(c2)cc(C)n3C)c1C,-20%,9%,3%,?,-1%,35µM*
Cc1ccccc1OCC(O)Cn1c(=N)n(Cc2ccccc2)c2ccccc21 (configuration not stated),-43%,12%,-15%,8.9µM*,-7%,?
Cc1ccc(NC(=O)CN2CCCC2c2cccs2)cc1S(=O)(=O)N1CCCCC1 (configuration not stated),-41%,1%,-4%,4.5µM*,7%,7%
O=C1c2cccnc2-c2ncccc21,i,7%,-4%,-7%,-11%,-4%
CC1(C(=O)OCC(=O)NC(=O)c2ccccc2)CC1(Cl)Cl (configuration not stated),i,-4%,1%,1%,3%,?
CNC(=S)N/N=C/c1cc(C)ccc1C,i,1%,1%,?,7%,?
Cn1c(=O)c2c(ncn2CC(=O)N(CCC#N)Cc2ccco2)n(C)c1=O,.,.,.,.,.,-9%
Cc1ccc(-n2ncc3c(NCCc4ccccc4)ncnc32)cc1,-22%,10%,-1%,?,.,28µM*
NC(=S)N/N=C/c1ccccc1,i,14%,-6%,11%,-2%,?
CNC(=O)C(C)S(=O)(=O)Cc1cc(Cl)c2c(c1)OCO2 (configuration not stated),.,.,.,.,.,5%
CC(=O)Nc1cccc(C(=O)NC2CCCc3c2cnn3-c2ccc(C(C)(C)C)cc2)c1 (configuration not stated),-20%,-13%,-3%,?,17%,-1%
O=C1CC(=Nc2ccc([N+](=O)[O-])cc2)NN1c1c(Cl)cc(Cl)cc1Cl,-4%,-4%,3%,?,-2%,32µM*
CCn1c(-c2ccc(F)cc2)n[nH]c1=S,-26%,-3%,-4%,-6%,3%,?
COc1cccc(/C=C/c2nc(C#N)c(NCCCn3ccnc3)o2)c1,.,.,.,.,.,44%
OC(COC(c1ccccc1)c1ccccc1)CN1CCc2ccccc2C1 (configuration not stated),i,7%,-4%,10µM*,?,1%
COCc1nnc(NC(=O)C2c3ccccc3C(=O)N(CC(C)C)C23CCCC3)s1 (configuration not stated),.,.,.,.,.,-9%
